Assay results from PubChem BioAssay AID1159602 (The Scripps Research Institute Molecular Screening Center, 2016).
The whole screen tested about 22,000 compounds, of which about 220 (1%) were called active. The full list was thinned out, with actives kept by preference. Unmarked numbers belong to inactive results. No stated cut-off is given here; in the data, active means inhibition above about 35%; inactive means the rest.

These compounds were tested against Mitogen-activated protein kinase kinase kinase 5 (Homo sapiens) (UniProt Q99683) (assay: blockers of MAP3K5 kinase activity – biochemical, AlphaScreen, primary screen (AID 1159602;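 further: 0% = median of compound wells and 100% = no enzyme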)). Conditions: AlphaScreen MKK6 phosphorylation by ASK1, luminescence; at 7.44 µM; hits give high values.
Sequence of Mitogen-activated protein kinase kinase kinase 5 (Homo sapiens) (Q99683 whole entry, looked up): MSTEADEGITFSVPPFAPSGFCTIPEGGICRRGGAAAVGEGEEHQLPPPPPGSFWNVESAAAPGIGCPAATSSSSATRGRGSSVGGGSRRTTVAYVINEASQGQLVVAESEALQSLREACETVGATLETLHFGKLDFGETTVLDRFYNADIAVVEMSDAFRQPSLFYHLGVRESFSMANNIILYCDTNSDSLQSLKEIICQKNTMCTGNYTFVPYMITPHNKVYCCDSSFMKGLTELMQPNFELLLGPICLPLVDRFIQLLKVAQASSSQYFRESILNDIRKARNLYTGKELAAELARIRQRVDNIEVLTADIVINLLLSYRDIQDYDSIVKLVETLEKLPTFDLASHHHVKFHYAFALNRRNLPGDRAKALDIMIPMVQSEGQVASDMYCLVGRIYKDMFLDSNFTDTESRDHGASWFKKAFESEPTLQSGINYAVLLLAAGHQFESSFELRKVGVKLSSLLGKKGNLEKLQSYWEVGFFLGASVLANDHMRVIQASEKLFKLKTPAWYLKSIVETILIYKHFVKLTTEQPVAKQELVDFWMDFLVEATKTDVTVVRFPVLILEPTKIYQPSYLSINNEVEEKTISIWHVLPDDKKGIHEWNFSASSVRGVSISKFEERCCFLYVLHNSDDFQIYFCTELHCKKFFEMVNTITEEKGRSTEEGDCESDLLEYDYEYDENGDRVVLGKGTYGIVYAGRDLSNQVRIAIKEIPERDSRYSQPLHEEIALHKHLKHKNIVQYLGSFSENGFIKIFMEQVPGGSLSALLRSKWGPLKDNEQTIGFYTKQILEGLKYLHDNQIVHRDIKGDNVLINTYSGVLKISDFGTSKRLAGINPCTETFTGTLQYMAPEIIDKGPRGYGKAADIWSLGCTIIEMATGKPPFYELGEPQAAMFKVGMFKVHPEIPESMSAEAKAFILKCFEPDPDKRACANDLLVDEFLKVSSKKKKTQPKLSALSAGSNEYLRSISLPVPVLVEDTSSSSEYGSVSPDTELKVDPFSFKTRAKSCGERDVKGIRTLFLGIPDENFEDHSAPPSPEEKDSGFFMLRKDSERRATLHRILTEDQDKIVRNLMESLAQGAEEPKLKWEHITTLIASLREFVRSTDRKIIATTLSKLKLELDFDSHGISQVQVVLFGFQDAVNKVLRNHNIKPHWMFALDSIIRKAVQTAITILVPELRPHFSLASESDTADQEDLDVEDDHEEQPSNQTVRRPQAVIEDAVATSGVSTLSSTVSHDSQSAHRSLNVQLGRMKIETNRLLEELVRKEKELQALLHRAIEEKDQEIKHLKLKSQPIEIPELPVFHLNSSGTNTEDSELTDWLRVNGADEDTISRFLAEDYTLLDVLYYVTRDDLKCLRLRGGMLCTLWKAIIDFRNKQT
`CC(C)n1cnc2c(NCc3ccccc3)nc(NC3CCC(O)CC3)nc21` (stereo not given) gave an inhibition of -16.8%.
With `COc1ccc(CCNc2cc(C)nc(Nc3cccc(N(C)C)c3)n2)cc1` the inhibition was 70.9% (active).
Work on `FC(F)(F)c1ccc(Cn2cnc3c(NC4CCN(Cc5ccccc5)CC4)nc(Nc4nccc5ccccc45)nc32)cc1` yielded an inhibition of 7.54%.
In the case of `Nc1nc(Nc2ccc(N3CCOCC3)cc2)cc(-c2ccc3[nH]ccc3c2)n1`, the inhibition is reported as 41.8% (active).
For `Cc1ccccc1-c1cscc1Nc1cnn(-c2cccc(C(=O)Nc3ccc(N4CCOCC4)cc3)c2)c1`, the inhibition was 37.8% (active).
For `Nc1cccc(-c2nc(NCCc3ccc(O)cc3)c3ncn(Cc4ccc(C(F)(F)F)cc4)c3n2)c1`, the inhibition was 3.28%.
Work on `c1nc(NC2CC2)c2[nH]c(N3CCC(N4CCOCC4)CC3)nc2n1` yielded an inhibition of -10.6%.
`O=C(Cc1cn(-c2ccc(N3CCC(N4CCOCC4)CC3)nn2)c2ccccc12)NCCCN1CCCC1=O` showed an inhibition of -20.2%.
Work on `COc1cc2nc(NCc3cccnc3)nc(NCCN3CCOCC3)c2cc1OC` yielded an inhibition of -7.09%.
`Cc1cc(NC2CC2)nc(NCCCN2CCCC2=O)n1` gave an inhibition of 7.09%.
`FC(F)(F)c1ccc(Cn2cnc3c(NCc4cccc(C(F)(F)F)c4)nc(Nc4ccc(N5CCOCC5)cc4)nc32)cc1` showed an inhibition of 12.8%.
`CC(C)n1cnc2c(Nc3ccc(N4CCOCC4)cc3)nc(NC3CCC(O)CC3)nc21` (stereo not given) gave an inhibition of 6.93%.
In the case of `COc1cc2nc(NCc3ccc4c(c3)OCO4)nc(Nc3ccc(NC(C)=O)cc3)c2cc1OC`, the inhibition is reported as 18.8%.
Work on `NC(=O)c1ccc(-c2nc(Nc3ccc(N4CCOCC4)cc3)c3ncn(-c4ccccc4)c3n2)cc1` yielded an inhibition of 4.79%.
With `c1ccc2[nH]c(CNc3ncnc4nc(N5CCC(N6CCOCC6)CC5)[nH]c34)nc2c1` the inhibition was -21.4%.
`CC(C)[C@@H](O)C(=O)N1CCC[C@@H]1C(=O)Nc1ccc2[nH]ncc2c1` showed an inhibition of 4.14%.
`O=C(Nc1ccc2[nH]ncc2c1)C1CCN(C(=O)[C@H](O)c2cccc(Cl)c2)C1` (stereo not given in full) gave an inhibition of -11.7%.
`FC(F)(F)c1ccc(Cn2cnc3c(NCc4nc5ccccc5[nH]4)nc(N4CCOCC4)nc32)cc1` was tested, and the inhibition was -1.96%.
`c1ccc(CN2CCC(Nc3nc(N4CCc5ccccc5C4)nc4c3ncn4-c3ccsc3)CC2)cc1` showed an inhibition of 9.04%.
For `FC(F)(F)c1ccc(Cn2cnc3c(Nc4ccc(Oc5ccccc5)cc4)nc(N4CCOCC4)nc32)cc1`, the inhibition was 18%.
For `O=C(Nc1ccc(Oc2ccccc2)cc1)c1cncc(-c2ccc(C(=O)NC3CC3)cc2)c1`, the inhibition was 9.5%.
`Nc1nc(NCc2nc3ccccc3[nH]2)cc(N2CCN(Cc3ccc4c(c3)OCO4)CC2)n1` showed an inhibition of 1.22%.
`O=C1CCCN1CCCNc1nc(-c2ccccc2)nc2nc[nH]c12` was tested, and the inhibition was -3.38%.
In the case of `CCN(CC)c1nc(NCCc2ccc(O)cc2)nc(Nc2cc(OC)c(OC)c(OC)c2)n1`, the inhibition is reported as 4.75%.
In the case of `Cc1cnc(Nc2ccc(N3CCOCC3)cc2)nc1NCc1cccc(C(F)(F)F)c1`, the inhibition is reported as 41.4% (active).
Compound `COc1cc(NC(=O)c2cnc(-c3ccccc3)s2)cc(OC)c1OC` has an inhibition of 15%.
`O=C(NC1CC1)c1ccc(-c2ncc(C(=O)Nc3ccc(N4CCOCC4)cc3)s2)cc1` gave an inhibition of 1.95%.
`COc1cc(Nc2nc(N3CCc4ccccc4C3)nc3c2ncn3-c2ccsc2)cc(OC)c1OC` was tested, and the inhibition was 6.46%.
Compound `Cc1[nH]ncc1-c1ccc(NC(=O)CCc2ccccc2)cc1` has an inhibition of 1.62%.
`CC(C)N(CCNc1nc(Nc2ccccc2)nc2c1ncn2C(C)C)C(C)C` gave an inhibition of 6.04%.
`COc1ccc(-c2cccc(C(=O)Nc3ccccc3)n2)cn1` was tested, and the inhibition was -3.52%.
For `CC(=O)Nc1ccc(Nc2nc(Nc3ccc(-n4ccnc4)cc3)nc3c2ncn3-c2ccsc2)cc1`, the inhibition was 4.85%.
Compound `FC(F)(F)c1cccc(CNc2ncnc3nc(N4CCOCC4)[nH]c23)c1` has an inhibition of -25.3%.
`COC(=O)c1cccc(-n2ncc3cc(Nc4ccccc4)ccc32)c1` was tested, and the inhibition was -20.5%.
Compound `FC(F)(F)c1cnc(Nc2ccc(N3CCOCC3)cc2)cc1-n1ncc2ccccc21` has an inhibition of -0.62%.
`O=C(NCc1cccc(C(F)(F)F)c1)c1csc(NCc2ccc3c(c2)OCO3)n1` showed an inhibition of 8.66%.
With `Cc1cc(Nc2ccc(N3CCOCC3)cc2)nc(NCc2ccc3c(c2)OCO3)n1` the inhibition was 37.3% (active).
With `O=C(NC1CC1)c1ccc(-c2nc(C(=O)NCc3cccc(C(F)(F)F)c3)cs2)cc1` the inhibition was -7.56%.
Work on `CN(C)c1cccc(Nc2nccc(Nc3ccccc3)n2)c1` yielded an inhibition of 13%.
Work on `O=C(NC1CC1)c1ccc(-c2nc(NC3CCN(Cc4ccccc4)CC3)c3ncn(C4CCCCC4)c3n2)cc1` yielded an inhibition of 9.66%.
`COc1ccc(CCNc2nc(-c3ccccc3)nc3c2ncn3CCN2CCCC2=O)cc1` showed an inhibition of -23.4%.
Work on `COc1ccc(CNc2nc(-c3cccc(OC(F)(F)F)c3)nc3c2ncn3C(C)C)cc1` yielded an inhibition of -11.1%.
Compound `NC(=O)c1cccc(N2CCCC2CO)n1` (stereo not given) has an inhibition of 1.37%.
`FC(F)(F)c1cccc(CNc2ncnc3nc(Nc4ccncn4)[nH]c23)c1` was tested, and the inhibition was 14.3%.
For `Cc1cc(Nc2ccc3c(c2)OCO3)nc(Nc2cccc(N(C)C)c2)n1`, the inhibition was 62.2% (active).
Work on `c1ccc2c(c1)OCC(c1cnc3ccc(-c4cn[nH]c4)cc3n1)O2` (stereo not given) yielded an inhibition of 14.4%.
`O=C(NCCO)c1ccc2nc(NCCN3CCOCC3)sc2c1` was tested, and the inhibition was -9.95%.
`COc1ccc(CCNc2ncnc3nc(-c4ccc(C(N)=O)cc4)[nH]c23)cc1` gave an inhibition of -0.94%.
For `CCCNc1nc(-c2ccc(C(=O)N3CCN(C)CC3)cc2)nc2c1ncn2C(C)C`, the inhibition was -4.93%.
`O=C(NCCN1CCOCC1)c1cccc(-n2ncc3cc(Nc4ccccc4F)ccc32)n1` showed an inhibition of -7.35%.
For `Cc1nn(C)c(C)c1-c1nc(C(=O)NCCc2ccc(O)cc2)cs1`, the inhibition was 4.91%.
`COc1ccc2c(c1)C[C@H](C(=O)Nc1ccc(-c3cn[nH]c3)cc1N(C)CCN(C)C)NC2` showed an inhibition of 5.32%.
With `CCCNc1nc(N2CCCC(C(=O)N(CC)CC)C2)nc2c1ncn2Cc1ccc(C(F)(F)F)cc1` (stereo not given) the inhibition was 15.8%.
`CC(C)n1cnc2c(NC3CCN(Cc4ccccc4)CC3)nc(NC3CCN(Cc4ccccc4)CC3)nc21` showed an inhibition of 8.61%.
In the case of `Cc1cnc(N2CCc3ccccc3C2)nc1NCCN(C(C)C)C(C)C`, the inhibition is reported as -16.8%.
In the case of `CCCNc1cc(NC2CCN(Cc3ccccc3)CC2)nc(N)n1`, the inhibition is reported as 6.95%.
With `O=C1CCCN1CCn1cnc2c(NCc3cccc(C(F)(F)F)c3)nc(N3CCN(Cc4ccc5c(c4)OCO5)CC3)nc21` the inhibition was 15.8%.
`Cc1ccc(C(=O)N2CCCC(Nc3cccc4cncc(C)c34)C2)cc1F` (stereo not given) was tested, and the inhibition was -24.3%.
Work on `Nc1cccc(-c2cc(Nc3ccccc3)ncn2)c1` yielded an inhibition of 4.09%.
With `FC(F)(F)c1cccc(CNc2nc(N3CCOCC3)nc3c2ncn3-c2ccsc2)c1` the inhibition was 8.31%.
Work on `Nc1cccc(-c2ccc(C(=O)NCc3nc4ccccc4[nH]3)s2)c1` yielded an inhibition of 7.11%.
With `c1cnc(Nc2nc(NCc3cccnc3)c3ncn(C4CCCCC4)c3n2)nc1` the inhibition was 5.63%.
With `Cc1ncn(-c2ccc(Nc3nccc(N4CCc5[nH]ncc5C4)n3)cc2)n1` the inhibition was -13.8%.
`FC(F)(F)c1cccc(CNc2nc(N3CCN(c4ccccn4)CC3)nc3c2ncn3-c2ccsc2)c1` was tested, and the inhibition was 40.9% (active).
With `c1ccc(N2CCN(c3nc(NCc4nc5ccccc5[nH]4)c4ncn(-c5ccsc5)c4n3)CC2)nc1` the inhibition was -8.09%.
With `COc1cc(Nc2nc(N3CCc4ccccc4C3)nc3c2ncn3-c2ccccc2)cc(OC)c1OC` the inhibition was 38.8% (active).
`CC(C)c1nc2ccc(-c3cn[nH]c3)cc2c(=O)[nH]1` showed an inhibition of 12.2%.
In the case of `COc1ccc(CCNC(=O)c2cccc(-c3ccc(C(N)=O)cc3)n2)cc1`, the inhibition is reported as 0.41%.
For `CCNc1nc(C)cc(Nc2ccc(N3CCOCC3)cc2)n1`, the inhibition was 30.4%.
For `c1ccc(Nc2nccc(Nc3ccc(N4CCOCC4)cc3)n2)cc1`, the inhibition was 25.1%.
With `c1ccc(OCCNc2cc(NCc3ccc4c(c3)OCO4)ncn2)cc1` the inhibition was 11.6%.
With `CCCNc1ncnc2c1nc(N1CCN(c3ccccn3)CC1)n2C(C)C` the inhibition was -14.9%.
`O=C(NCCN1CCOCC1)c1cccc(-c2ccc(N3CCOCC3)nc2)c1` was tested, and the inhibition was 1.42%.
`c1ccc(CN2CCC(Nc3nc(Nc4ccc(N5CCOCC5)cc4)c4ncn(C5CCCCC5)c4n3)CC2)cc1` showed an inhibition of 22.4%.
Compound `CC(C)C[C@H](O)C(=O)NC1CCC(Nc2ccc3[nH]ncc3c2)CC1` (stereo not given in full) has an inhibition of -17%.
`O=C(NCC(O)c1ccc(Br)cc1)c1cn(-c2cccc3c(=O)[nH]ccc23)nn1` (stereo not given) was tested, and the inhibition was 13.4%.
In the case of `O=C(NCCOc1ccccc1)c1cnc(Nc2cccnc2)s1`, the inhibition is reported as 4.63%.
`Cc1cccc(CC(=O)Nc2cnn(-c3cccc(-c4nn[nH]n4)c3)c2)c1` was tested, and the inhibition was 1.78%.
For `CCN(CC)c1nc(Nc2cc(OC)c(OC)c(OC)c2)nc(Nc2nc3ccccc3n2C)n1`, the inhibition was 3.84%.
`c1ccc(-n2cnc(-c3ccnc(Nc4ccc(N5CCOCC5)cc4)c3)n2)cc1` was tested, and the inhibition was 9.1%.
`O=C(NC1CCN(Cc2ccccc2)CC1)c1cc(N2CCCC2CO)nc2ccccc12` (stereo not given) showed an inhibition of -11.9%.
For `CCN(CC)C(=O)C1CCCN(c2nc(NCc3cccc(C(F)(F)F)c3)c3cc(OC)c(OC)cc3n2)C1` (stereo not given), the inhibition was 3.43%.
Compound `Cn1nccc1-c1cc(F)cc(-c2ccnc(Nc3ccc(-n4cnc(N5CCOCC5)n4)cc3)n2)c1` has an inhibition of 21.1%.
`CC(C)N(CCNC(=O)c1ccnc(Nc2ccc(C(F)(F)F)cc2)c1)C(C)C` gave an inhibition of 7.8%.
`Nc1cccc(-c2nc(NCc3nc4ccccc4[nH]3)c3ncn(Cc4ccc(C(F)(F)F)cc4)c3n2)c1` showed an inhibition of -18.3%.
